Consider 40 molecules from PubChem BioAssay (NCI).

The structures appear in SMILES notation. About 83,000 compounds went through this panel and 20% of them were active in at least one assay; those are over-represented in the sample as a whole.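 For each line, cells grew in 96-well plates with the test compound present at a single concentration for 48 hours.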 The source made the active and inactive calls. How the source made its calls: active means growth percent below 10; inactive means the rest.

The experiment has as its system HL-60(TB) leukemia. The experiment is described as follows: NCI-60 one-dose screen, 48 h (100 = growth as untreated, 0 = no growth, -100 = all killed). The following applies: 10 µM unless noted.
Regarding `FC(F)(F)c1cccc(-c2cn3c(ccc4ccccc43)n2)c1`, the growth is 114% (inactive).

Consider `CC[C@@](C)(NC(=O)[C@H](C)NC(=O)CCNC(=O)C(C)(C)NC(=O)[C@H](C)NC(=O)[C@@H]1CCCN1C(=O)[C@@](C)(CC)NC(=O)[C@H](Cc1ccccc1)NC(=O)C1CCCN1C(=O)C(C)(C)NC(=O)C1CCCN1C(=O)C(C)(C)NC(C)=O)C(=O)NCCC(=O)N[C@@H](CC(C)C)C(=O)NC(C)(C)C(=O)NCCC(=O)N[C@@H](CC(C)C)C(=O)NC(C)(C)C(=O)NC(C)(C)C(=O)N[C@@H](CC(C)C)C(=O)NCCC(=O)NCO` (stereo not given in full), for which the growth was -62.3% (active). Next, `COc1ccc2cc(-c3nc4ccccc4[nH]3)c(=O)oc2c1`: 81.2% (inactive). Next, `O=C(N/N=C\c1cc(Cl)ccc1[N+](=O)[O-])c1ccco1`: 107% (inactive); `CCC(=O)Nc1cc2c(cc1Cl)-c1ccccc1C2`: 39.4% (inactive); `Cc1cc(=O)[nH]c(NN=C2CCCC2)n1`: 94.6% (inactive). As for `CCCCCCCCCCSC(=N)N` (tested in a mixture with another compound), the figure is 62.8% (inactive); as for `COc1cc2c(cc1OCCCN1Cc3ccc(OCCCCC(=O)N4CCC(CCN5CCCC5)CC4)cc3C1)N=C(N)C21CCCC1`, 84.9% (inactive); as for `S=c1[nH]nc(Cc2ccccc2)c(=S)[nH]1`, 98.5% (inactive). On to `COc1cc([C@@H]2c3cc4c(cc3[C@H](SC(=N)N)[C@H]3COC(=O)[C@H]23)OCO4)cc(OC)c1OC`, for which the growth was -18.8% (active).

Consider `Cc1cccc2c(Nc3ccc(NS(C)(=O)=O)cc3)c3ccc([N+](=O)[O-])cc3nc12`, for which the growth was -27.2% (active). Next, `CN(C)C(=S)NN=C(c1ccccn1)c1ccccn1`: -27.5% (active); `CON1C(=O)CC[C@]2(C)[C@H]3CC[C@@H]4C([C@@]5(C)CCC(=O)O5)CC[C@@]4(C)[C@]3(C)CC[C@H]2C1(C)C` (stereo not given in full): 100% (inactive); `CC1(C)CCC(C)(C)NC(=S)N1`: 89.3% (inactive). With `COc1cccc(-c2nc3sccn3c2-c2cccc(S(C)(=O)=O)c2)c1`, the growth is 98.3% (inactive). As for `C[C@]12CC[C@H]3[C@@H](CCC4=CC(=O)CC[C@@]43C)[C@@H]1CC[C@@H]2c1csc(N)n1`, the figure is 0.82% (active).

For `NCCCNc1nc2ccccc2c2c(=O)c3cc(Cl)ccc3sc12`, the growth is -56.8% (active). Next, `CSc1nc2ccc(C)cc2cc1/C=N/O`: 91.6% (inactive); `CCCCN1C(=O)/C(=c2\sc3n(c2=O)NC2C(N=3)N(CC)C(=O)N2CC)c2ccccc21` (stereo not given): 21.3% (inactive). As for `Brc1ccc(SCN(CSc2ccc(Br)cc2)Cc2ccccc2)cc1`, the figure is 40.3% (inactive).

Take `COCCOC(=O)NC(=O)Nc1ccc(C(=O)c2ccc(Cl)cc2)cc1`: the growth is -13.3% (active). For the molecule `Fc1ccc(-c2nnc(N3CCOCC3)c3ccccc23)cc1`, the growth is 264% (inactive).

For the molecule `COC(=O)c1cc2c(/C=C3/NC(=S)NC3=O)coc2n1C`, the growth is 100% (inactive). As for `CCOC(=O)C1=C(C(F)(F)F)NC(=S)NC1CN1C(=O)c2ccccc2C1=O` (stereo not given), the figure is 86.7% (inactive); as for `C=C(C)[C@@H]1CC[C@]2(COC(=O)c3cccnc3)CC[C@]3(C)[C@H](CC[C@@H]4[C@@]5(C)CCCN(C(=O)c6cccnc6)C(C)(C)[C@@H]5CC[C@]43C)[C@@H]12`, 11.6% (inactive). `O=S(=O)(O)c1ccc(O)c(C2CCCCC2)c1`: the growth was 131% (inactive). For the molecule `C[C@]12C[C@@H](c3ccoc3)OC(=O)[C@@H]1CC[C@]1(C)[C@@H]2CC[C@@H](O)[C@]1(C)O`, the growth was 9.31% (active).

`COc1cc([C@@H]2c3cc4c(cc3C(OC3O[C@@H]5COC(C)O[C@H]5[C@H](O)[C@H]3O)C3COC(=O)[C@@H]32)OCO4)cc(OC)c1O` (stereo not given in full): the growth was -2.39% (active).

With `CC(Br)C(Br)c1cc2c(cc1Br)OCO2` (stereo not given), the growth was 97% (inactive).

`COc1cc2c(cc1OC)[C@H](C(=O)O)[C@@H](c1ccc(OC(C)C)c(OC)c1)N(C)C2=O`: the growth was 94.9% (inactive). On to `CN(Cc1cnc2nc(N)nc(N)c2n1)c1ccc(C(=O)NC(CCC(=O)O)C(=O)O)cc1Br` (stereo not given), for which the growth was 45.2% (inactive). Next, `CNc1nc(NC2CCCC2)nc(Sc2ccc(OC)cc2)n1`: 2% [100 µM] (active). As for `C=C1C(=O)O[C@H]2[C@H]1CC/C(CNC(=O)c1c[nH]c3ccc(F)cc13)=C\CC[C@@]1(C)O[C@@H]21`, the figure is -35% (active); as for `O=C(N=Nc1c(O)[nH]c2ccccc12)Nc1ccc(F)cc1`, 94.5% (inactive); as for `C=C1C(=O)O[C@H]2[C@H]1CC/C(C(=O)Nc1ccc(OC)c(C(N)=O)c1O)=C\CC[C@@]1(C)O[C@@H]21`, 0.316% (active). As for `COc1cc(NC(=O)CCSc2nc3ccc(C)cc3c(=O)n2Cc2ccccc2)cc(OC)c1OC`, the figure is 116% (inactive); as for `COc1ccc(OC)c(/C=C/c2nc(SCc3ccccc3)n(-c3ccc(Cl)cc3)n2)c1`, 1.31% (active); as for `COc1cc(-c2nc3sccn3c2-c2ccnc(NCCNS(=O)(=O)c3ccc(Cl)cc3)n2)ccc1F`, 9.59% (active). Turning to `COc1cccc(/C=N/C(=S)NC2(C)C3CCC(C3)C2(C)C)c1O` (stereo not given), the growth was 75.5% (inactive).

Take `CCN(CC)CCCCNc1ccc(NCCCCN(CC)CC)c2c1C(=O)c1ccccc1C2=O`: the growth was 70% (inactive).
